By inhibition is commonly meant the drop in the measured response relative to a control, in per cent.

Unmarked numbers belong to inactive results. Calls of active or inactive are those of the source. Cut-off read from the data, not from the text of the source, unless noted: active = inhibition above about 30%; inactive = the rest.

Test [1] concerns the target Nuclear receptor coactivator 3 (Homo sapiens) (UniProt Q9Y6Q9). In words: NCOA3 GAL4-fusion reporter inhibition – cell-based, luminescence, quadruplicate, confirmation (AID 588792;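 active = mean inhibition over 43.08%, the solvent-only control mean plus 3 SD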;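 note: 0% = DMSO treated cells and 100% = gossypol at 36 µM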). Conditions: HEK293 GAL4-SRC3 luciferase reporter, at 3.6 µM, stronger effect = higher value.
Test [2] concerns transactivating tegument protein VP16 (Human herpesvirus 1), Gal4-VP16 luciferase reporter. In words: repression of VP16-driven luciferase reporter – cell-based, luminescence, high throughput, counter-screen for SRC3 inhibitor project (AID 588794). To be noted: mammalian cells, at 3.6 µM, stronger effect = higher value. Background: In a reporter assay the amount or activity of a reporter protein is the signal.

Test [3] concerns the target Nuclear receptor coactivator 1 (Homo sapiens) (UniProt Q15788). In words: NCOA1 GAL4-fusion reporter inhibition – cell-based, luminescence, quadruplicate, confirmation (AID 588820;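 active = mean inhibition above 46.68%, the untreated control wells mean plus 3 SD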;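 note: 0% = DMSO wells and 100% = gossypol 36 µM treated wells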). Conditions: HEK293 GAL4-SRC1 luciferase reporter, at 3.6 µM, stronger effect = higher value.
A short description of test [4]: repression of VP16-driven luciferase reporter – cell-based, luminescence, high throughput, counter-screen for SRC1 inhibitor project (AID 588824; in the data active = inhibition above about 25%). Conditions: cell-based VP16 transactivation luciferase luminescence; at 3.6 µM; stronger effect = higher value.
The test system of test [5] is transactivating tegument protein VP16 (Human herpesvirus 1). Kind of test: compounds suppressing VP16-driven luciferase signal – cell-based, luminescence, single concentration, counter-screen for SRC2 inhibitor project (AID 652007; in the data active = inhibition above about 36%). To be noted: cell-based VP16 transactivation luciferase reporter, at 8.9 µM, stronger effect = higher value. In general terms: Counterscreens check selectivity or assay interference.

The target in test [6] is Nuclear receptor coactivator 2 (Homo sapiens) (UniProt Q15596). Kind of test: inhibition of GAL4-SRC2 driven luciferase expression – cell-based, luminescence, HEK293, triplicate, confirmation (AID 652008;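 active = mean inhibition above 46.5%, the solvent-only control mean plus 3 SD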;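 note: 0% = DMSO-treated cells and 100% = Gossypol at 36 µM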). To be noted: HEK293 GAL4-SRC2 luciferase reporter, at 8.9 µM, stronger effect = higher value.
Sequence of Nuclear receptor coactivator 2 (Homo sapiens) (Q15596 whole entry, looked up, the tested form may be a part): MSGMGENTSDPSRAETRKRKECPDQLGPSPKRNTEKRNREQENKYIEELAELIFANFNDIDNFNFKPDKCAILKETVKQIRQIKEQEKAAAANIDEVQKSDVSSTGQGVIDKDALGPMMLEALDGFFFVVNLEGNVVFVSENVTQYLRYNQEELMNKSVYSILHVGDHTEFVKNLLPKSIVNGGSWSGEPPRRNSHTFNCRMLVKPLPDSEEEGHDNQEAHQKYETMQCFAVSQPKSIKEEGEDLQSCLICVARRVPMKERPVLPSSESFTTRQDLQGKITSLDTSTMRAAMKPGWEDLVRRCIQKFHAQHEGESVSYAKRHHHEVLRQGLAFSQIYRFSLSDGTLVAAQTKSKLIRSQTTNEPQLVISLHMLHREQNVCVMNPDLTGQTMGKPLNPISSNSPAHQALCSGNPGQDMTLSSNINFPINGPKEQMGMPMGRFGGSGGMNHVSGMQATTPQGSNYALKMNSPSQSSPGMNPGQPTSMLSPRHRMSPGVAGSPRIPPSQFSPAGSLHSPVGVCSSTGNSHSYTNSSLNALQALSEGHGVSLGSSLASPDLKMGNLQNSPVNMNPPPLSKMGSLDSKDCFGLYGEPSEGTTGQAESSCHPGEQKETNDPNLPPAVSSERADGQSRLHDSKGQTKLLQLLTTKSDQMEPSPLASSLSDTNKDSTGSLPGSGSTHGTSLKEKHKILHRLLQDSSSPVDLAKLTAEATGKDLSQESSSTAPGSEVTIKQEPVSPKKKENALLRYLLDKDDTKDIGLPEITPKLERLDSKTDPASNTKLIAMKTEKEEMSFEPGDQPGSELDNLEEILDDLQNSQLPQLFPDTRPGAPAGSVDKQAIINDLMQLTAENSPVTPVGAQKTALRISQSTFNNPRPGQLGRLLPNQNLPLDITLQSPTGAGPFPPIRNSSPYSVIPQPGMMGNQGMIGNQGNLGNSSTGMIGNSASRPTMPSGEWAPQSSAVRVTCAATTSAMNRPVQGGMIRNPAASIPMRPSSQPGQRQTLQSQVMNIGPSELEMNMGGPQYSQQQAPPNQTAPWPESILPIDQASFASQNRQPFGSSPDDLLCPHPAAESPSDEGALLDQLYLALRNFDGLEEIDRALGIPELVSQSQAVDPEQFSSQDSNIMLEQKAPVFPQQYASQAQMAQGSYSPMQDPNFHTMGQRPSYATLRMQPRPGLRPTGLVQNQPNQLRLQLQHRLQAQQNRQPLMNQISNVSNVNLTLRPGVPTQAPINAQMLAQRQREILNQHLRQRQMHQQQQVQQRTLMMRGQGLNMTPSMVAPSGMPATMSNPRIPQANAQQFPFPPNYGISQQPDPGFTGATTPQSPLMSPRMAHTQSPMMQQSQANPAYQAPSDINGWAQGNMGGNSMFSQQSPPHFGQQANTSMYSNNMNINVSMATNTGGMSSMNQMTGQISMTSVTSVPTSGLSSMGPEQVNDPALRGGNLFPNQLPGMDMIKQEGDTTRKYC

Sequence of Nuclear receptor coactivator 1 (Homo sapiens) (Q15788 whole entry, looked up, the tested form may be a part): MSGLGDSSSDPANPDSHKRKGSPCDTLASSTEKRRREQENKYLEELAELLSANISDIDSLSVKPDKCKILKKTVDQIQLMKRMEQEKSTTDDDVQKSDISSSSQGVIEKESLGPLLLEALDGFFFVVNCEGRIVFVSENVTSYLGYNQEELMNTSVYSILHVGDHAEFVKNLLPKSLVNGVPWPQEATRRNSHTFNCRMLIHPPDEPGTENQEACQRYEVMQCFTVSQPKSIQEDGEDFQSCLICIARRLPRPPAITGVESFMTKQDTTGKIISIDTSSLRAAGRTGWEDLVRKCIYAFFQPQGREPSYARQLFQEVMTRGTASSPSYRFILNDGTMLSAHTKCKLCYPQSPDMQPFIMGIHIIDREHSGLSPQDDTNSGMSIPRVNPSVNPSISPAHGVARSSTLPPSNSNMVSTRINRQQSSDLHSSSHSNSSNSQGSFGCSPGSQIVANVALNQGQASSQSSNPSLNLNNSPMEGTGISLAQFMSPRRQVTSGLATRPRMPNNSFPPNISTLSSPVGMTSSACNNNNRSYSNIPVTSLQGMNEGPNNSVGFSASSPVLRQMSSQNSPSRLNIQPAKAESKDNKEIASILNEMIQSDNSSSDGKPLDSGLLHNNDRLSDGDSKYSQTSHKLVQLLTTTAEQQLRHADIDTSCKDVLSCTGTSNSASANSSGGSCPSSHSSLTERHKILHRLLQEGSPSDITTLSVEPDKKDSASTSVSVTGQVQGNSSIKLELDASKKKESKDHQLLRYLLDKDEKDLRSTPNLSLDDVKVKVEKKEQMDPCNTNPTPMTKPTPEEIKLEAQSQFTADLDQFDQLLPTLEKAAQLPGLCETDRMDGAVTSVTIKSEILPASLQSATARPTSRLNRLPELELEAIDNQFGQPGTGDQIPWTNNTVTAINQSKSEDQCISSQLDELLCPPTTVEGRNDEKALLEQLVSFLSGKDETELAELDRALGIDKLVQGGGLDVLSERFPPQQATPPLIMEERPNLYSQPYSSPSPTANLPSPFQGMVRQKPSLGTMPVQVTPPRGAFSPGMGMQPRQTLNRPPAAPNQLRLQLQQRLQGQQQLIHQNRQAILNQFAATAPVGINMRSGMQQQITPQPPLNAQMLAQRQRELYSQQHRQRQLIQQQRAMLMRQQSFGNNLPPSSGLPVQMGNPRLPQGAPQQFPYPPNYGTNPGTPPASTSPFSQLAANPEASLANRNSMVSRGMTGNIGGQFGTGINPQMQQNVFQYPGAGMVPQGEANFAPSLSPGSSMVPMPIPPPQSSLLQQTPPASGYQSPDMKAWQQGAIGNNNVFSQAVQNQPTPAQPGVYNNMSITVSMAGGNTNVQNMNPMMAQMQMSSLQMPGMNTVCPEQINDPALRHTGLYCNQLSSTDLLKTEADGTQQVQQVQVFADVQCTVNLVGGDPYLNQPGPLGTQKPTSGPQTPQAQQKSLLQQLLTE
Sequence of Nuclear receptor coactivator 3 (Homo sapiens) (Q9Y6Q9 whole entry, looked up, the tested form may be a part): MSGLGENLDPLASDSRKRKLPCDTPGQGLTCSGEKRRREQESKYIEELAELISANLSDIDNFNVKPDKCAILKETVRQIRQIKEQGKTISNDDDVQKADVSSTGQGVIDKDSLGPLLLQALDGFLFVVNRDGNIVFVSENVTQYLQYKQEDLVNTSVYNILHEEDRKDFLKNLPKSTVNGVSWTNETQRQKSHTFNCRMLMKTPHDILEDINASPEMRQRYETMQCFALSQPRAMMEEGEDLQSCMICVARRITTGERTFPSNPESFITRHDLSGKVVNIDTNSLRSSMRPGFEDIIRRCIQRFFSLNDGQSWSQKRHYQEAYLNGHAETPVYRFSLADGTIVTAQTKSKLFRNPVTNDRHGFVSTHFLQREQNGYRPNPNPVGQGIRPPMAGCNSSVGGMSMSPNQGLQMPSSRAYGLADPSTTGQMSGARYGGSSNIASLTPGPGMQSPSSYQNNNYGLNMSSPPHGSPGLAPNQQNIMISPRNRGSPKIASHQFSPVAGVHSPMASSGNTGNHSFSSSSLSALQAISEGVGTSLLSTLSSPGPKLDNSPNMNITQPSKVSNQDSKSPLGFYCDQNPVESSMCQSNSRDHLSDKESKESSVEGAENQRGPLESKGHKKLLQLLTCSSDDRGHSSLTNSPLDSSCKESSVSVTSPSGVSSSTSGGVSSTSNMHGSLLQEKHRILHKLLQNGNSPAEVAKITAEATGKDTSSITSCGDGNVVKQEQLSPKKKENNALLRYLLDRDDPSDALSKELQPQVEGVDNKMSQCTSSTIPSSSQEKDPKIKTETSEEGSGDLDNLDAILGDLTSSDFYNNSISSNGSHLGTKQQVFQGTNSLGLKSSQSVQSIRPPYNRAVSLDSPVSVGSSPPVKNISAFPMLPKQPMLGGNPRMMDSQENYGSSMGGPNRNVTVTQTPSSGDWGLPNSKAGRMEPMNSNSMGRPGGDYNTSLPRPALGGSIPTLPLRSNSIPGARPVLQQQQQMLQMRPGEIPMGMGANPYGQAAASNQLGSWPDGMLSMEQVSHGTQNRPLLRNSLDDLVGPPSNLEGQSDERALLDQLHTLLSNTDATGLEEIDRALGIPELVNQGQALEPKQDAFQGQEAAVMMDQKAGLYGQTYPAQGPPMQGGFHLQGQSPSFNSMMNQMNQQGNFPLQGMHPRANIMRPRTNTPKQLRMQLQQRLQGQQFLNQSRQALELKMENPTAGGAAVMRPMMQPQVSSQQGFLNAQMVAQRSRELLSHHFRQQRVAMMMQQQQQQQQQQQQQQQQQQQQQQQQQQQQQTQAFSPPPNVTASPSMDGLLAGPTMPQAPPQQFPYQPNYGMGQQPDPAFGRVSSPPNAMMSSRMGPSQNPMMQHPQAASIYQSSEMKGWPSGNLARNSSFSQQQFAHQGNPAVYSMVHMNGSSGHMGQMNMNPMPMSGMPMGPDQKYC

With `CC(C)(C)c1ccc(Oc2ccc(N)cn2)cc1`, the inhibition in test [1] is 39.6%; in test [2], 20.4%; in test [3], 2.49%; in test [4], 18.6%; in test [5], 69% (active); in test [6] it was 88.9% (active).
For `CC(=O)c1cccc(-c2csc3ncnc(Sc4nnnn4C)c23)c1`, the inhibition is 33% in test [1]; 20.4% in test [2]; 6.55% in test [3]; 30.8% (active) in test [4]; 24% in test [5]; 15.9% in test [6].
As to `COc1ccccc1/C=C/C(=O)c1c2c(c(C)[nH]c1=O)CCCC2`, the inhibition in test [1] was 46.6% (active); in test [2], 49.9% (active); in test [3], 59% (active); in test [4], 44.1% (active); in test [5], 34.1%; in test [6], 39%.
In the case of `COC(=O)c1cccc2c1-c1ccccc1/C2=N/O`, the inhibition was 50.9% (active) in test [1]; 24.4% in test [2]; 34.5% in test [3]; 25.2% in test [4]; 21.1% in test [5]; 42.4% in test [6].
`Cc1c(/C(O)=C2/C(=O)C(=O)N(CCN3CCOCC3)C2c2ccco2)cnn1-c1ccccc1` (stereo unspecified): the inhibition in test [1] was 23.3%; in test [2], 5.75%; in test [3], -20.6%; in test [4], -37.5%; in test [5], -7.38%; in test [6], 39%.
Turning to `CCCN1C=CC(=C2C(=O)c3ccccc3C2=O)C=C1`, the inhibition in test [1] was 65.4% (active); in test [2], 51.3% (active); in test [3], -14.4%; in test [4] it was 38% (active); in test [5], 80.3% (active); in test [6], 91.3% (active).
`COC(=O)CCNc1ccc2c(c1)OCCO2`: the inhibition is 7.16% in test [1]; -2.66% in test [2]; -12.2% in test [3]; -15.9% in test [4]; -9.29% in test [5]; 39.5% in test [6].
Take `Cc1ccc2nc(C(F)(F)F)c(C#N)c(N)c2c1`: the inhibition in test [1] is 48.2% (active); in test [2], 9.27%; in test [3], 27.6%; in test [4], 2.5%; in test [5], 1.92%; in test [6], 50.1% (active).
For the compound `Nc1ncccc1C(=O)OCC(=O)N1CCN(S(=O)(=O)c2ccc(Cl)cc2)CC1`, the inhibition in test [1] was 32.3%; in test [2], 22.3%; in test [3] it was 23.2%; in test [4] it was 20.6%; in test [5] it was -4.99%; in test [6], 25.8%.
Take `C/C(=N\Nc1ncnc2sc(C)c(C)c12)c1ccccn1`: the inhibition is 63.2% (active) in test [1]; 70.1% (active) in test [2]; 18.5% in test [3]; 50.4% (active) in test [4]; -48.8% in test [5]; 1.02% in test [6].
For `C(=N\Nc1ccc2ccccc2n1)/c1ccc2c(c1)OCCO2`, the inhibition in test [1] is 34.6%; in test [2], 24.2%; in test [3], -49.9%; in test [4] it was -11.3%; in test [5] it was 44.3% (active); in test [6], 83.2% (active).
On to `CCCCN(c1ccccc1)c1ncnc(N)c1[N+](=O)[O-]`, for which the inhibition is 72.2% (active) in test [1]; 57.6% (active) in test [2]; 64.5% (active) in test [3]; 48.5% (active) in test [4]; 17.4% in test [5]; 44.7% in test [6].
With `CC1=C(C(=O)OCc2ccc3c(c2)OCO3)C(c2ccc(Cl)cc2)NC(=O)N1` (stereo unspecified), the inhibition in test [1] was 86% (active); in test [2], 74.7% (active); in test [3], 69.2% (active); in test [4], 74.8% (active); in test [5], 29.9%; in test [6], 46.3%.
Regarding `O=C(Nc1ccc2c(c1)OCCO2)C(c1ccnc2ccccc12)N1CCN(c2ccc(C(F)(F)F)cn2)CC1` (stereo unspecified), the inhibition in test [1] was 24.6%; in test [2], 18.1%; in test [3] it was 11.8%; in test [4] it was 30.7% (active); in test [5], -0.8%; in test [6], 57.8% (active).
For the compound `COc1ccc(-n2c(C)c([N+](=O)[O-])c3ccc(O)c(CN(C)C)c32)cc1`, the inhibition in test [1] is 84.5% (active); in test [2], 61.8% (active); in test [3], 73.1% (active); in test [4] it was 61.4% (active); in test [5] it was 24.3%; in test [6] it was 52% (active).
As for `COc1ccc(C(=O)C(CN2CCOCC2)c2ccccc2)cc1` (stereo unspecified), the inhibition was 1.7% in test [1]; 20.9% in test [2]; 0.8% in test [3]; 20.6% in test [4]; 6.4% in test [5]; 35% in test [6].
Turning to `Cc1c(C(C)NC(=O)c2cc(COc3cccc4cnccc34)on2)cnn1C` (stereo unspecified), the inhibition in test [1] was 32.4%; in test [2] it was 40.4% (active); in test [3], 38.3%; in test [4], 33.8% (active); in test [5] it was 7.45%; in test [6], 46.9% (active).
As to `c1cc(-c2nnc3sc(C4CCCCC4)nn23)ccn1`, the inhibition in test [1] was 62.6% (active); in test [2] it was 37.2% (active); in test [3], 58.2% (active); in test [4] it was 51% (active); in test [5] it was 0.17%; in test [6], 35.7%.
`CCCC(=O)N1CCN(c2ccc(NC(=O)c3cc4ccccc4o3)cc2Cl)CC1`: the inhibition was -3.22% in test [1]; 5.64% in test [2]; -6.77% in test [3]; 6.71% in test [4]; 35.5% (active) in test [5]; 27.2% in test [6].
For `COCCn1c(C)cc(C(=O)CSc2nnnn2C2CCCC2)c1C`, the inhibition in test [1] was -7.91%; in test [2], -5.21%; in test [3], -99.2%; in test [4] it was -66.8%; in test [5], -19.6%; in test [6], 51.9% (active).
For `CC(=O)/C(N=Nc1ccc2c(c1)OCCO2)=C(\C)O`, the inhibition in test [1] was 45.3% (active); in test [2] it was -50.6%; in test [3], 22.6%; in test [4], -66.6%; in test [5] it was -9.49%; in test [6], 65.4% (active).

(Values after PubChem BioAssay.)
